Screens: PubChem BioAssay, National Center for Advancing Translational Sciences (NCATS)
miR-21 act – qHTS Assay for Modulators of miRNAs and/orActivators of miR-21. HeLa miR-21 FLuc reporter, luciferase, 48 h. Potency, µM (titrated, usually from 38.3 µM), inactives show at the top dose activity change, positive = activation, most hits filed as activators. 340,000 tested, under 10 active. AID 2288, 2010;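 note: % of control where 0% means no effect; miR-21 action dims this reporter so a rising signal means less miR-21 action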
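HeLa miR-21-FLuc reporter line, endogenous miR-21; 2000 cells/well in DMEM/10% FBS; compound titration up to ~40uM final, 48 h, 37 degree Celsius; luciferase detection reagent, 15 min lysis, CCD luminescence.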
uPA generation – qHTS for Inhibitors of Cell Surface uPA Generation | cell surface uPA generation assay, qHTS | Potency, µM (titrated, usually from 38.3 µM), without a hit: at the highest dose activity change, negative = inhibition, hits mostly inhibitors | 330,000 tested, 0.31% active; active = well fitted inhibition curve with a large enough effect; inconclusive = small, poorly fitted or top-dose-only effect; inactive = no such curve, though single readings can be large or run the other way; tested in mouse RAW 264.7 cells; note: potency is the fitted concentration of half-maximal effect; % is set by controls: 0 for no effect and ±100 for the full control effect; nearly all actives have a fitted effect of over 55% in size
FBPA coupling cs – qHTS Assay for Inhibitors of Fructose-1,6-bisphosphate Aldolase from Giardia Lamblia: Coupling assay counterscreen; coupling enzyme system counterscreen, AmpLite Red fluorescence; activity change, negative = inhibition, % at 58.2 µM, hits read low; 290,000 tested, 0.67% active; in the data active = activity change below about -30%; note: % is set by controls: 0 for no effect and ±100 for the full control effect
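Coupling enzymes only (glyceraldehyde-3-phosphate) + compound, at 57.5 uM final, 10 min RT; add substrate/coupling/AmpLite Red mix, 20 min RT; fluorescence ex 525/em 598 nm. Actives flag coupling-system interference.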
Giardia kill – Small Molecules that selectively kill Giardia lamblia: qHTS | activity change, % at 7.66 µM, hits read low | Giardia lamblia trophozoite viability | AID 540267, 2011 | 340,000 tested, 0.15% active; in the data active = activity change below about -80%; inconclusive = between about -30% and that limit;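 note: parasites exposed to compound for two days anaerobically before the ATP read; % is set by controls: 0 for no effect and ±100 for the full control effect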
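Anaerobic 48 hrs incubation at 37 deg C of 100 trophozoites/well with test compounds; ATPLite 1-Step luminescence, 15-30 min RT, reports cellular ATP as viability.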
GALK inh – qHTS Assay for Inhibitors of Human Galactokinase (GALK); AID 1868, 2009; 270,000 tested, 0.007% active; Purified GALK, Kinase-Glo residual ATP luminescence; P51570; Potency, µM (doses to about 57.5 µM), for inactives: top-dose activity change, negative = inhibition, usual class: inhibitors; note: potency is the fitted concentration of half-maximal effect; % is set by controls: 0 for no effect and ±100 for the full control effect
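ATP-depletion format; final 35 uM ATP, 100 uM D-galactose, 5 nM enzyme; pH 8.0 HEPES/Mg2+ buffer; 60 min RT; luminescence read 10 min after detection reagent.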
B2AR arrestin – qHTS assay of beta-arrestin-biased ligands of beta2-adrenergic receptor; beta-arrestin recruitment to beta2AR, cell-based reporter; Potency, µM (doses to about 46.1 µM), for inactives: top-dose activation, actives largely listed as activators; 330,000 tested, 0.02% active; AID 492947, 2010;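 note: potency is the fitted concentration of half-maximal effect; 0% = DMSO controls and full agonism = EC100 isoproterenol or metaproterenol; nearly all actives have a fitted effect of over 65% in size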
Target sequence (P07550 whole entry, looked up): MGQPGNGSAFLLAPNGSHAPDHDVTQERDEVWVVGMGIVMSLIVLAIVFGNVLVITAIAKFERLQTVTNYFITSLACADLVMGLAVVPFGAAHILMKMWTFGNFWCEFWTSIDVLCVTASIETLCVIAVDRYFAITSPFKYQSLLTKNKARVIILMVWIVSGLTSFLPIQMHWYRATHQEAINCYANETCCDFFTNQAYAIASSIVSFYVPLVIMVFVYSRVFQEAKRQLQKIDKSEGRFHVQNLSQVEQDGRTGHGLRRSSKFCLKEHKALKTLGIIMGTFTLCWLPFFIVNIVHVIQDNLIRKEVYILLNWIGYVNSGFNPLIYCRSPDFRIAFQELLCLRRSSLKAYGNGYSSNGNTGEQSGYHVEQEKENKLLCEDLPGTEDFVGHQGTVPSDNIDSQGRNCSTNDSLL
Numbers without * were called inactive; ? = inconclusive; . = no result shown; ! = not confirmed by another sample. Shown are actives, neighbours in structure and some others; about 0.92% of the full set was active somewhere. Unless noted, calls come from the whole dose curve; as a rule, active = well fitted curve in the direction sought with a large enough effect; inconclusive = small, poorly fitted or top-dose-only effect, or another doubt; inactive = no such curve, though single readings can be large; an effect the other way counts as inactive or inconclusive.

SMILES	miR-21 act	uPA generation	FBPA coupling cs	Giardia kill	GALK inh	B2AR arrestin
O=C(COc1ccccc1[N+](=O)[O-])c1ccccc1	1%	-4%	-7	29	0%	0%
CCOC(=O)c1cnc2cc(-c3ccc(OCC)cc3)nn2c1-c1ccccc1	-12%	.	.	.	.	.
O=C(c1ccco1)[C@@H]1[C@@H]2C(=O)N(c3ccccc3)C(=O)[C@@H]2C2c3ccccc3C=CN21 (stereo partly specified)	-15%	3%	-47*	21	-1%	0%
O=[N+]([O-])c1ccc(O)c2cccnc12	-3%	2%	-17	8	-2%	0%
CCOc1cc(C(=O)OC(C)C(=O)Nc2ncc(Cl)cc2Cl)ccc1OCC(=O)N1CCOCC1 (stereo unspecified)	-3%	8.9µM*	3	11	0%	-2%
COc1ccc2nc(N3CCCCC3)c(C#N)cc2c1	-41%	-2%	-33*	-8	6%	0%
CCN(CC)C(=S)SSC(=S)N(CC)CC	?	?	1	-24	6%	0.65µM*
CCN(CC)S(=O)(=O)c1ccc(N2CCOCC2)c(NC(=O)c2cccc3c(=O)c(C)c(-c4ccccc4)oc23)c1	.	4.5µM*	.	58	.	.
COc1ccc(OC)c2c(C)cc(NCCN3CCOCC3)nc12	-15%	10%	-30*	23	9%	0%
Cc1ccc2nc(C)c(C(=O)NN=C3CCCCCC3)n2c1	20%	4.5µM*	1	-6	5%	0%
COc1ccc(NC(=O)C2CCN(C3=NS(=O)(=O)C(c4ccc(C)c(C)c4)=C3C)CC2)cc1OC	-1%	.	.	.	.	.
COCCCNC(=O)c1ccc(-n2c(-c3ccccc3)cc3c2CCC(C)C3)cc1 (stereo unspecified)	-2%	.	.	.	.	.
CC(=O)Nc1ccc2c(c1)CCc1ccccc1-2	-48%	-5%	-2	-12	4%	0%
O=[N+]([O-])c1ccc(/C=N/Nc2nc(-c3ccccc3)c3cc(Br)ccc3n2)o1	6%	2%	12	-91*	1%	0%
Cc1ccc2c(c1)c1c(c(=O)n(Cc3ccccc3)c(=O)n1CC(=O)NCc1ccccc1Cl)n2C	5%	.	.	.	.	.
COc1ccc(C(=O)Nc2ccc3c(c2)C(=O)c2ccccc2C3=O)cc1OC	-33%	-8%	1	0	.	-3%
N#Cc1cccc(N=Cc2c(O)ccc3ccccc23)c1	-6%	-8%	-38*	1	0%	-1%
COc1cc2c(c(OC)c1OC)-c1c(cc3c(c1OC)OCO3)CC(C)C(C)(O)C2OC(=O)c1ccccc1 (stereo unspecified)	.	.	-1	.	.	.
COCCCNC(=O)c1cccc(S(=O)(=O)N2CC3(C)CC2CC(C)(C)C3)c1 (stereo unspecified)	.	6.3µM*	.	?	.	-1%
COC(=O)c1ccccc1N/C=C1\CCc2c(c(C)nn2-c2ccccn2)C1=O	2%	13%	-17	4	-1%	0%
Nc1ccc2c(c1)OCCOCCOCCOCCOCCO2	-1%	16%	-49*	11	-2%	0%
O=C(N/N=C\c1ccc(-c2ccccc2[N+](=O)[O-])o1)C1COc2ccccc2O1 (stereo unspecified)	-1%	2%	-2	-13	0%	0%
COc1ccc(NC(=O)CN2CCN(Cc3ccc4c(c3)OCO4)CC2)cc1OC	-2%	5%	-38*	10	0%	0%
CC(C)C[C@H](NC(=O)CN(C)C(=O)[C@H](Cc1ccccc1)NC(=O)[C@H](Cc1ccccc1)NC(=O)[C@H](CCC(N)=O)NC(=O)[C@H](CCC(N)=O)NC(=O)[C@@H]1CCCN1C(=O)[C@H](CCCCN)NC(=O)[C@@H]1CCCN1C(=O)[C@@H](N)CCCN=C(N)N)C(=O)N[C@@H](CCS(C)(=O)=O)C(N)=O	.	.	-1	.	.	.
Cc1ccnc(NC(=O)c2cc3ccccc3o2)c1	.	2µM*	.	?	.	0%
SMILES	miR-21 act	uPA generation	FBPA coupling cs	Giardia kill	GALK inh	B2AR arrestin
CCCCn1c(=S)[nH]c2ccc(N3CCOCC3)cc2c1=O	-9%	.	0	.	0%	0%
COc1ccc2[nH]c3c4c(ccc3c2c1)C(=O)C=CC4=O	25%	3.2µM*	-38*	9	0%	?
CCOc1cc(C(=O)Nc2cc(C)ccn2)cc(OCC)c1OCC	14%	-2%	0	6	2%	0%
CCN(CC(=O)NCc1ccc(F)cc1)C(=O)/C=C/c1ccco1	0%	7%	-40*	0	1%	0%
Cc1ccccc1Cn1c(CN2CCC(C(=O)NCCc3ccccc3)CC2)cc2ccccc21	8%	.	.	.	.	.
CC(=O)c1ccc(NC(=O)c2nc(-c3ccccc3)n(-c3ccccc3)n2)cc1	2%	.	.	.	.	.
C=CCOc1c(Br)cc(CNc2ccc(NC(=O)CCC)cc2)cc1OCC	9%	0%	-1	21	5%	-1%
O=[N+]([O-])c1cccc(CSc2nc3ccccc3[nH]2)c1	-44%	0%	-7	3	3%	0%
Cc1ccccc1N=Nc1ccc(O)c2ncccc12	?	-13%	0	-23	1%	-2%
O=c1c(O)c(-c2cc(O)c(O)c(O)c2)oc2cc(O)ccc12	.	.	-10	.	.	.
Oc1ccc(CN2CCN(Cc3ccccc3)CC2)c2cccnc12	0%	-8%	7	-15	2%	0%
COC(=O)[C@H](CCSC)NC(=O)c1ccc(NC[C@@H](N)CS)cc1-c1ccccc1	.	.	2	.	.	.
Cn1nc(-c2ccccc2F)c2cc(C(=O)NCc3cccc(Cl)c3)sc21	13%	.	.	.	.	.
O=C1Cc2ccccc2Sc2c(OCCN3CCCCC3)cccc21	-2%	-1%	-50*	-5	4%	-1%
COc1ccc(/C=N/Nc2cc(=O)n(C)c(=O)n2C)cc1OC	-3%	-5%	-35*	-4	2%	0%
Cc1nn(-c2ccccn2)c2c1-c1nc(N3CCOCC3)ncc1CC2	-11%	7%	-39*	-2	-1%	0%
CCN(CC)c1ccc(/C=C(\C#N)c2ccccn2)cc1	18%	-16%	-12	?	0%	0%
CC(NC(=O)c1ccc([N+](=O)[O-])o1)C12CC3CC(CC(C3)C1)C2 (stereo unspecified)	6%	-9%	-3	-87*	-2%	-1%
C/C(=C\C(=S)Nc1ccccc1)Nc1ccc2ccccc2c1	-46%	-2%	-37*	2	.	0%
Cc1ccc(C)c(NC(=O)CSc2ncc3c(n2)-c2ccc(Cl)cc2N(C)S3(=O)=O)c1	0%	.	.	.	.	.
C=CCOc1c(Cl)cc(CNc2ccc(N(C)C)cc2)cc1OC	2%	.	-79*	13	-2%	0%
N#C/C(=C/c1ccc(N2CCOCC2)o1)c1ccc(Br)cc1	0%	-11%	.	10	-6%	9%
CCOC(=O)N1CCN(CC(=O)Nc2sccc2C#N)CC1	-3%	11µM*	-3	-4	1%	0%
COC(=O)CCC(=O)OC1(C)C(=O)C=C2C=C(C3CC3)N(C3CCCC3)C=C2C1=O (stereo unspecified)	-3%	1%	-35*!	4	-1%	-1%
